From PubChem BioAssay
An excerpt weighted towards active compounds, which were near 0.73% of everything screened.
TcdB inh: TcdB glycohydrolase inhibition; TcdB glycohydrolase enzymatic assay, plate reader; actives 0.24% (n = 350,000); AID 652162; P18177; inhibition, % at 9.99 µM; in the data active = inhibition above about 10%
BH1578 lux ind: induces V. cholerae light production without autoinducers. V. cholerae BH1578 lux reporter, luminescence, 6 h. activation, % at 18.7 µM. actives 0.16% (n = 350,000). AID 588436; in the data active = activation mostly above about 9.7%, no sharp cut-off
Mtb BioA inh: BioA (M. tuberculosis) enzyme inhibition; inhibition, % at 9.99 µM; AID 602481; actives 0.096% (n = 360,000); purified M. tuberculosis BioA enzyme, plate reader; in the data active = inhibition above about 40%
Yp Topo-I inh: Y. pestis Topo-I inhibition via cleavage products. Y. pestis Topo-I cleavage product accumulation, plate reader. activity, % at 10 µM. actives 0.064% (n = 360,000). AID 504884; in the data active = activity above about 50%, passing the limit was not always enough
VHR inh abs: DUSP3 (human) phosphatase inhibition; P51452; recombinant VHR phosphatase, pNPP absorbance; inhibition, % at 13.3 µM; actives 0.52% (n = 290,000); in the data active = inhibition above about 50%
Large screens that a line does not name were inactive; ! = not active in a repeat.

Cc1ccc2c(CN3CC(C)CC(C)C3)cc(=O)oc2c1C (stereo not drawn)	none
Clc1ccc(COC(Cn2ccnc2)c2ccc(Cl)cc2Cl)c(Cl)c1 (stereo not drawn)	Yp Topo-I inh 60!
CC1CCN(CCCNC(=O)CN2C(=O)CSc3ccc(S(=O)(=O)N4CCC(C)CC4)cc32)CC1	none
COC(=O)c1ccccc1NS(=O)(=O)c1ccc2c(c1)oc(=O)n2C	VHR inh abs 51.7
COc1ccc(NC(=O)N(C)C[C@H]2OCCCC[C@@H](C)Oc3ccc(NS(=O)(=O)c4ccc(Cl)cc4)cc3C(=O)N([C@H](C)CO)C[C@@H]2C)cc1	none (no result: BH1578 lux ind, Yp Topo-I inh, VHR inh abs)
C[C@@H]1CN([C@H](C)CO)C(=O)Cc2cc(NC(=O)Nc3cccc4ccccc34)ccc2O[C@H]1CN(C)C(=O)Nc1ccc(F)cc1	none (no result: BH1578 lux ind, Yp Topo-I inh, VHR inh abs)
COc1ccc2c3c([nH]c2c1)C(C)=NCC3	none
COC(=O)CSc1nc(SCc2ccc(C)cc2)nc2c1CCCC2	Yp Topo-I inh 58 (no result: TcdB inh)
C[C@@H]1CN([C@H](C)CO)C(=O)Cc2cc(NC(=O)C3CC3)ccc2O[C@@H]1CN(C)Cc1ccc(C(=O)O)cc1	none (no result: BH1578 lux ind, Yp Topo-I inh, VHR inh abs)
O=C(c1cc(Br)c(Br)s1)N1CCN(C/C=C/c2ccccc2)CC1	Yp Topo-I inh 58 (no result: TcdB inh)
COc1ccc(CN(C)CC2CCCN(CCc3ccc(F)cc3)C2)c(OC)c1OC (stereo not drawn)	VHR inh abs 60
CCOc1ccccc1N(C)C(=O)c1cn(C)c(=O)c2ccccc12	VHR inh abs 51
O=C(C[C@@H]1CC[C@H](NC(=O)C2CCC2)[C@@H](CO)O1)NC1CCC1	none (no result: BH1578 lux ind, Yp Topo-I inh, VHR inh abs)
COc1ccc(Br)cc1/C=C/c1ccc2cccc(O)c2n1	VHR inh abs 56.9
O=C(N[C@@H](Cc1c[nH]c2ccccc12)C(=O)O)C1CCN(S(=O)(=O)c2cccs2)CC1	TcdB inh 10.5
O=C(NCc1ccccc1)C1Cc2c(-c3cccc(F)c3)ccnc2O1 (stereo not drawn)	TcdB inh 11 (no result: VHR inh abs)
Nc1cc(=O)[nH]c(SCC(=O)N2N=C(c3ccc4ccccc4c3)CC2c2ccccc2)n1 (stereo not drawn)	Yp Topo-I inh 53
COc1ccc(OCC(=O)NC2CCCCCCC2)cc1	VHR inh abs 56
CC(C)(C)OC(=O)NCc1ccc(NC(=O)c2nc[nH]c2C(=O)NCCNC(=O)c2[nH]cnc2C(=O)Nc2ccc(CNC(=O)OC(C)(C)C)cc2)cc1	Yp Topo-I inh 79 (no result: TcdB inh, VHR inh abs)
Fc1ccc(-c2csc(=S)[nH]2)cc1	TcdB inh 19.4 (no result: Mtb BioA inh)
O=C(N[C@@H](Cc1c[nH]c2ccccc12)C(=O)O)C1CCN(S(=O)(=O)c2ccc(Cl)cc2)CC1	none
FC(F)(F)c1ccc(CN2CCCCCC2)cc1	VHR inh abs 52 (no result: Mtb BioA inh)
CC(C)NC(=O)N(C)C[C@H]1Oc2cc(C#CCN(C)C)ccc2S(=O)(=O)N([C@@H](C)CO)C[C@H]1C	none (no result: BH1578 lux ind, Yp Topo-I inh, VHR inh abs)
CCOC(=O)C1CCN(S(=O)(=O)c2cn(C)c(=O)n(C)c2=O)CC1	none
CCc1ccc(NC(=O)CSc2nncn2-c2cccnc2)cc1	VHR inh abs 56
CCN1CCN(C(=S)c2ccc(Br)cc2)CC1	VHR inh abs 52
COc1ccc2c3c([nH]c2c1)[C@@H](CO)N(CC1CC1)CC31CN(C(=O)NC2CCCC2)C1	none (no result: BH1578 lux ind, Mtb BioA inh, Yp Topo-I inh, VHR inh abs)
O=S(=O)(Nc1nc(-c2ccccc2)cs1)c1cccc(C(F)(F)F)c1	none
CCS(=O)(=O)Nc1ccc2c(c1)C(=O)N(C)[C@H]1CC[C@@H](CC(=O)NCCOC)O[C@H]1CO2	none (no result: BH1578 lux ind, Yp Topo-I inh, VHR inh abs)
N#CCC(=O)NCC1(c2ccccc2)CCCC1	BH1578 lux ind 25.0 (no result: TcdB inh)
CCCn1c(=O)c(C(=O)NCCc2ccccc2)c(O)c2ccccc21	VHR inh abs 54
CCCCCCC/C=N/Nc1nnc(Cc2ccccc2)c(=O)[nH]1	VHR inh abs 53.0 (no result: Mtb BioA inh)
O=C(NCC1CCCCC1)[C@H]1[C@H](CO)[C@H]2Cn3c(cccc3=O)[C@H]2N1Cc1ccccn1	none (no result: BH1578 lux ind, Yp Topo-I inh, VHR inh abs)
O=C(Nc1nnc(-c2ccc(F)cc2)o1)c1ccc(S(=O)(=O)N2CCOCC2)cc1	BH1578 lux ind 25 (no result: TcdB inh)
CO[C@H]1CN(C)C(=O)c2ccc(NC(=O)C3CCC3)cc2OC[C@H](C)N(Cc2ccncc2)C[C@@H]1C	none (no result: BH1578 lux ind, Yp Topo-I inh, VHR inh abs)
COc1ccc(CNC(=O)C2CCN(C(=O)N3CCOc4ccc(C)cc43)CC2)cc1	VHR inh abs 51 (no result: TcdB inh, BH1578 lux ind)
CNC(C(=O)c1ccccc1)C(OC)c1cccc([N+](=O)[O-])c1 (stereo not drawn)	TcdB inh 20.9 (no result: Mtb BioA inh)
Cc1ccc2c(CN3CCC(C)CC3)cc(=O)oc2c1C	VHR inh abs 53.0
Cc1ccc(N=C2NC(=O)CS2)cc1	none (no result: TcdB inh)
CCn1c(SCC(=O)NCc2ccccc2)nc2nc3c(cc2c1=O)CCCC3	VHR inh abs 52.9 (no result: Mtb BioA inh)
O=C1NC(=O)C(=Cc2ccc(Cl)c(Cl)c2)S1	none (no result: VHR inh abs)
CCc1cccc(CC)c1NC(=O)c1cccc(N)c1	VHR inh abs 56.4 (no result: TcdB inh)
CC1CCCCN1CCNC(=O)CN1C(=O)CSc2ccc(S(=O)(=O)N3CCCCC3)cc21 (stereo not drawn)	none
COc1ccc(CN(C)C[C@@H]2OCCCC[C@H](C)Oc3ccc(NC(=O)NC(C)C)cc3C(=O)N([C@@H](C)CO)C[C@@H]2C)cc1	none (no result: BH1578 lux ind, Yp Topo-I inh, VHR inh abs)
COc1cccc(NC(=O)CN(C)C(=O)c2cccc(NS(=O)(=O)c3ccc(Br)cc3)c2)c1	none (no result: VHR inh abs)
CCNC(=O)C[C@@H]1CC[C@@H]2[C@H](COC[C@@H](O)CN2C(=O)Nc2ccc(C(F)(F)F)cc2)O1	none (no result: BH1578 lux ind, Yp Topo-I inh, VHR inh abs)
Cc1noc(C)c1NC(=O)Nc1ccc2c(c1)CC(=O)N([C@H](C)CO)C[C@H](C)[C@@H](CN(C)Cc1ccc(Oc3ccccc3)cc1)O2	none (no result: TcdB inh, BH1578 lux ind, Yp Topo-I inh, VHR inh abs)
Cc1ccc2oc3c(c(=O)c2c1)C(c1cccs1)N(CCCN(C)C)C3=O (stereo not drawn)	Mtb BioA inh 59 (no result: TcdB inh)
O=C(NC1CCN(S(=O)(=O)c2ccc(F)cc2)CC1)c1ccc(F)cc1	VHR inh abs 56
O=C(CCNC(=O)c1ccc(Cl)cc1)NCCC1=CCCCC1	none (no result: Mtb BioA inh, VHR inh abs)
O=C(NCCN1CCOCC1)C1CC(=O)N(c2ccc(F)cc2)C1 (stereo not drawn)	none
NC(=O)c1ccc2c(=O)c(O)c(-c3cc(Cl)c(N)c(Cl)c3)[nH]c2c1	TcdB inh 13
Cc1ccc2c(c1)C1CC(C)(O2)N(c2cccc(C(=O)N3CCN(c4ccccn4)CC3)c2)C(=O)N1 (stereo not drawn)	VHR inh abs 56.3
COc1cc(/C=N/NC(=O)CCN2CCCCC2)ccc1O	TcdB inh 10 (no result: Mtb BioA inh)
C[C@H]1CCCCO[C@H](CN(C)C(=O)Nc2ccc3c(c2)OCO3)[C@@H](C)CN([C@@H](C)CO)C(=O)c2cc(NS(C)(=O)=O)ccc2O1	none (no result: BH1578 lux ind, Yp Topo-I inh, VHR inh abs)
Cc1ccc2c(Cl)cc(Cl)c(OCC(=O)O)c2n1	VHR inh abs 56
O=S(=O)(NC[C@@H]1[C@@H](c2ccccc2)[C@@H](CO)N1CC1CC1)c1ccccc1	none (no result: BH1578 lux ind, Yp Topo-I inh, VHR inh abs)
CN1CCN(C(=O)C2=C[C@@H](c3ccc4c(c3)OCO4)C[C@@H](OCCCCO)O2)CC1	none (no result: BH1578 lux ind, Yp Topo-I inh, VHR inh abs)
O=C(NC(=S)NNC(=O)c1ccccc1F)c1cccnc1	TcdB inh 15
COc1ccc(/C=C/C(=O)c2ccc([N+](=O)[O-])o2)cc1OC	none (no result: BH1578 lux ind, Mtb BioA inh, Yp Topo-I inh, VHR inh abs)
Cc1noc(C)c1S(=O)(=O)Nc1ccc2c(c1)CC(=O)N([C@@H](C)CO)C[C@H](C)[C@H](CN(C)Cc1ccncc1)O2	none (no result: BH1578 lux ind, Yp Topo-I inh, VHR inh abs)
